Source: PubChem
ATXN2 expr inh: inhibitors of ATXN2 expression; HEK-293 ATXN2-luciferase reporter, luminescence, 24 h; Potency, µM (titrated, usually from 57 µM), for the others: at the top dose activity change, negative = inhibition, actives largely listed as inhibitors; 360,000 compounds, 0.72% hits; also: potency is read from the fitted curve at half-maximal effect; % is scaled to controls: 0 for no effect and ±100 for the full control effect; nearly all actives have a fitted effect of over 55% in size
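ATXN2-luciferase reporter cells (luciferase flanked by upstream and downstream ATXN2 gene portions) were treated 24 h at 37 °C with compounds at up to 57 uM. SteadyGlo luminescence gave expression; GF-AFC fluorescence gave viability.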
TGFb inhibitor: TGF-b pathway inhibition. Potency, µM (doses to about 46.1 µM), for inactives: at the highest dose activity, negative = inhibition, hits mostly inhibitors. HepG2 CAGA-GFP TGF-b/SMAD3 reporter, GFP fluorescence, 18 h; TGF-beta stimulated, 500 pg/mL final. 410,000 compounds, 1.2% hits. AID 588855; also: potency is read from the fitted curve at half-maximal effect; % is scaled to controls: 0 for no effect and ±100 for the full control effect; nearly all actives have a fitted effect of over 65% in size
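First, reporter cells (HEPG2 CAGA-GFP) rested 2 h at 37 degrees C. Next, compounds were pinned in and TGF-beta added to 500 pg/mL final. After 18 h, GFP was imaged per cell and summed per well.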
IL1B secr inh: inhibitors of inflammasome signaling (IL-1 beta secretion). 360,000 compounds, 4.7% hits. THP-1 LPS/ATP IL-1B secretion, AlphaLISA, 16 h; active compounds read low. AID 743279. activity change, % at 57.5 µM; in the data active = activity change below about -50%; inconclusive = mostly about -30% to -49%; also: % is scaled to controls: 0 for no effect and ±100 for the full control effect
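Secreted IL-1B measured by AlphaLISA bead assay after 16 h compound exposure of THP-1 cells; compounds (final up to 57.5 uM) added 1 h before LPS (250 ng/mL) and ATP (1.25 mM) stimulation; lower signal means less secretion.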
S2 tox: reduces viability in counter-screen for ATXN expression inhibitors; S2 cells (HEK-293 line with an ATXN2-luciferase reporter) viability, CellTiter-Fluor protease fluorescence, 24 h; Potency, µM (top dose mostly 56.7 µM), most hits filed as cytotoxic; 400,000 compounds, 0.49% hits; AID 651635; also: potency is read from the fitted curve at half-maximal effect; nearly all actives have a fitted effect of over 40% in size
HepG2 tox: counter-screen for TGF-b inhibitors: cytotoxicity in HepG2 cells. HepG2 CAGA-GFP viability, ATP luminescence, 18 h. Potency, µM (titrated, usually from 46.1 µM), for inactives: top-dose activity change, negative = cytotoxicity, hits mostly cytotoxic. 410,000 compounds, 0.76% hits. AID 588856; also: potency is read from the fitted curve at half-maximal effect
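CellTiter-Glo luminescence gave cytotoxicity after 18 hours at 37 degrees C. The cells were HepG2 CAGA-GFP in 1% FBS DMEM, stimulated with 500 pg/mL TGF-beta after compound addition. %Activity was normalised to no-cell wells (complete cell-killing) and DMSO (no toxicity), and curves were fitted and classified.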
* hit, by the source's call. The list is not random: actives were taken first. Their share in the collection is about 5.7%. Unless noted, calls follow the shape of the dose curve; as a rule, active = well fitted curve in the direction sought with a large enough effect; inconclusive = small, poorly fitted or top-dose-only effect, or another doubt; inactive = no such curve, though single readings can be large; an effect the other way counts as inactive or inconclusive.

`COc1ccc(Nc2nc(-c3ccccc3)nc3ccccc23)cc1S(=O)(=O)N1CCOCC1` gave TGFb inhibitor inconclusive, IL1B secr inh -74*, S2 tox inactive and HepG2 tox -33%.
Screening O=c1cc(-c2cccc(F)c2)oc2ccccc12 returned ATXN2 expr inh 21%, TGFb inhibitor 12%, IL1B secr inh -2, S2 tox inactive and HepG2 tox -3%.
`CC(C)C(NS(C)(=O)=O)c1nnc2n1CCN(Cc1ccc(Cl)cc1)CC2` (stereo not drawn) gave S2 tox inactive.
`O=C(Nc1ccc(-c2cnco2)cc1)c1ccc(Cl)cc1` gave TGFb inhibitor 12%, IL1B secr inh inconclusive, S2 tox inactive and HepG2 tox 10%.
Cc1cccn2c(=O)c3cc(C(=O)NCc4ccccc4)c(=N)n(CCOCCO)c3nc12 was read as ATXN2 expr inh -27%, TGFb inhibitor -7% and HepG2 tox -13%.
`O=C(NC1CCCC1)C(c1ccncc1)N(CCCN1CCOCC1)C(=O)c1ccc(-c2ccccc2)[nH]1` (stereo not drawn) gave TGFb inhibitor -4%, IL1B secr inh inconclusive, S2 tox inactive and HepG2 tox -5%.
For O=C(Nc1nc(-c2ccc(F)cc2)cs1)C1CCN(C(=O)c2ccc(F)cc2)CC1 the results were ATXN2 expr inh inconclusive, TGFb inhibitor inconclusive, IL1B secr inh -84*, S2 tox inconclusive and HepG2 tox -51%.
COc1ccccc1C(CNC(=O)COc1cc(C)ccc1Cl)N1CCCC1 (stereo not drawn) was read as ATXN2 expr inh -11%, TGFb inhibitor -13%, IL1B secr inh -64*, S2 tox inactive and HepG2 tox -31%.
CCOc1cc(C(=O)N/N=C/C(Br)=C/c2ccccc2)cc(OCC)c1OCC was read as ATXN2 expr inh -23%, TGFb inhibitor inconclusive, IL1B secr inh -51*, S2 tox inconclusive and HepG2 tox -16%.
For c1ccc2c(c1)CC/C2=N/Nc1nc2ccccc2[nH]1 the results were ATXN2 expr inh 26%, TGFb inhibitor inconclusive, IL1B secr inh -108*, S2 tox inactive and HepG2 tox -32%.
`CCN(CC)C(=O)CSc1nc(-c2ccccc2F)nc2c1Cc1c(CO)cnc(C)c1O2` gave ATXN2 expr inh -1%, TGFb inhibitor 3%, S2 tox inactive and HepG2 tox 2%.
`O=C(Nc1cccnc1)c1ccc([N+](=O)[O-])o1` gave ATXN2 expr inh 1%, TGFb inhibitor inconclusive, IL1B secr inh -92*, S2 tox inactive and HepG2 tox -83%.
`N#CCSc1nc2cc(C(=O)N3CCC(C(N)=O)CC3)ccc2c2nc3ccccc3n12` gave ATXN2 expr inh 9%, TGFb inhibitor -10%, IL1B secr inh -3, S2 tox inactive and HepG2 tox -6%.
`Oc1[nH]c(=S)sc1C=C1N=c2ccccc2=N1` gave ATXN2 expr inh 53%, TGFb inhibitor -1%, S2 tox inactive and HepG2 tox -13%.
`Cc1ccc(S(=O)(=O)N(C)C)cc1NC(=O)CSc1ncc(C(F)(F)F)cc1Cl` gave ATXN2 expr inh -33%, TGFb inhibitor 8%, IL1B secr inh inconclusive, S2 tox inactive and HepG2 tox -20%.
CCOC(=O)CCCCC(=O)c1[nH]c(=O)[nH]c1CSc1nc2ccccc2[nH]1 was read as ATXN2 expr inh 7%, TGFb inhibitor 1%, IL1B secr inh -91*, S2 tox inactive and HepG2 tox -11%.
`COc1ccc(NC(=O)c2cnc3cc(C)ccn3c2=O)c(OC)c1` gave ATXN2 expr inh 7%, TGFb inhibitor 4%, S2 tox inactive and HepG2 tox 6%.
